The full data set covers some 8,800 targets. This sample favours those with a hit. About 0.5% of all pairs of compound and target were hits.
How the values were obtained:
Assay in all cases: log2 fold change, soluble protein after heating vs DMSO (PISA); higher = thermal stabilisation; K562 lysate, 10 uM; active = over 0.2 and 3.5 SD of the protein, either way, in both replicates (recomputed)
[1] = compound: C1=CC=C(C=C1)[C@H](COC2=CC3=C(C=C2)NC(=O)N3)NC(=O)C4=CC=CN(C4=O)CC5=CC(=C(C=C5)F)F
How it was run: (§1)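 Log-two fold change in thermal stability relative to solvent controls is reported from duplicates. For each sample, crude K562 extract from dounce-homogenised pellets in PBS pH 7.4 with 1 mM MgCl2, at 1 mg/mL protein, was treated with 10 μM compound for 30 min. Aliquots heated for 3 min across 48°C-58°C were pooled, brought to 0.5% NP-40 at 4°C and cleared at 21,000xg for 90 min. The supernatant was quantified by TMTpro 16plex LC-MS/MS with channel sums equalised.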

[2] = compound: CC1=C(SC2=C1C(=N[C@H](C3=NN=C(N32)C)CC(=O)N)C4=CC=C(C=C4)Cl)C
How it was run: as §1

[3] = compound: CC1=C2C(=CC=C1)N=C(N(C2=O)C3=CC=CC=C3C)CN4C=NC5=C(N=CN=C54)N
How it was run: as §1

[4] = compound: Cc1sc2c(c1C)C(c1ccc(Cl)cc1)=N[C@@H](CC(=O)OC(C)(C)C)c1nnc(C)n1-2
How it was run: as §1

[5] = compound: c1ccc([C@@H]2C[C@H]2NC2CCNCC2)cc1
How it was run: as §1

Measured: log2 fold change

XPOT (UniProt O43592)
inactive: [1] -0.017 | [2] 0.008 | [3] 0.037 | [4] 0.003 | [5] 0.021

VARS (UniProt P26640)
inactive: [1] -0.022 | [2] 0.013 | [3] 0.013 | [4] 0 | [5] 0.031

USP16 (UniProt Q9Y5T5)
inactive: [1] 0.047 | [2] -0.015 | [3] 0.011 | [4] 0.038 | [5] -0.002

VPS39 (UniProt Q96JC1)
Sequence of UniProt Q96JC1 (Q96JC1 whole entry, looked up): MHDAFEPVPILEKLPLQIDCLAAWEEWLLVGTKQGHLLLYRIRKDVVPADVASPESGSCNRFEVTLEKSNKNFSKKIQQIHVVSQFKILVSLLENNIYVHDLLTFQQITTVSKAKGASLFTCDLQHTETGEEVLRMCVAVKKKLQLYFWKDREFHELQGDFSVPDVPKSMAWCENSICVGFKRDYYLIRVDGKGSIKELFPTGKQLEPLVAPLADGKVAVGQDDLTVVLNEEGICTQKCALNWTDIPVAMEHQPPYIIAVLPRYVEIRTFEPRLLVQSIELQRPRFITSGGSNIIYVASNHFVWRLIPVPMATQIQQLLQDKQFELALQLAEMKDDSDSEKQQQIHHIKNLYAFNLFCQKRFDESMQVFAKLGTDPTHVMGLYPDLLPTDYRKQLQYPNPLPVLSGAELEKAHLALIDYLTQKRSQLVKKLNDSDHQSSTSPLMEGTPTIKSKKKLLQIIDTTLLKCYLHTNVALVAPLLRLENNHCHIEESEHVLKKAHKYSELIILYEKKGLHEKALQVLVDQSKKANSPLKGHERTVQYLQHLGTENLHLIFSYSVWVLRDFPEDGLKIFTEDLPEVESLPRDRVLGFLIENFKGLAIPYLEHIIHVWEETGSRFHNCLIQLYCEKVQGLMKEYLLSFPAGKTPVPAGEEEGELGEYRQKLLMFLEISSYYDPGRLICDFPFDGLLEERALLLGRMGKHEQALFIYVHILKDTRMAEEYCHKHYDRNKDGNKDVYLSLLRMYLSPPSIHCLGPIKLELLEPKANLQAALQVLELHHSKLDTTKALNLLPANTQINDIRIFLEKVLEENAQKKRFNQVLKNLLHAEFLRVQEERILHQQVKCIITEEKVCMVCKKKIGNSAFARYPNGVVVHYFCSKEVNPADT
inactive: [1] -0.008 | [2] -0.002 | [3] -0.006 | [4] -0.009 | [5] 0.3

ZFYVE19 (UniProt Q96K21)
inactive: [1] 0.076 | [2] 0.042 | [3] 0.012 | [4] -0.032 | [5] -0.183

ZMYM1 (UniProt Q5SVZ6)
inactive: [1] 0.009 | [2] 0.099 | [3] -0.012 | [4] 0 | [5] -0.2

WDR6 (UniProt Q9NNW5)
inactive: [1] -0.001 | [2] 0.02 | [3] 0.008 | [4] -0.021 | [5] -0.013

VPS18 (UniProt Q9P253)
inactive: [1] -0.014 | [2] 0.013 | [3] 0.032 | [4] 0.067 | [5] 0.012

USP8 (UniProt P40818)
inactive: [1] -0.018 | [2] 0.016 | [3] 0.01 | [4] 0.009 | [5] 0.036

ZZEF1 (UniProt O43149)
inactive: [1] -0.022 | [2] -0.004 | [3] 0.012 | [4] -0.05 | [5] -0.028

ZBTB33 (UniProt Q86T24)
inactive: [1] 0.046 | [2] -0.082 | [3] 0.003 | [4] 0 | [5] -0.015

XPNPEP1 isoform 3 (UniProt Q9NQW7)
inactive: [1] -0.007 | [2] -0.025 | [3] 0.002 | [4] 0.044 | [5] -0.006

USP48 (UniProt Q86UV5)
inactive: [1] -0.104 | [2] -0.028 | [3] -0.029 | [4] 0.098 | [5] -0.187

WDCP (UniProt Q9H6R7)
inactive: [1] 0.023 | [2] 0.068 | [3] -0.04 | [4] 0.049 | [5] 0.025

WDR77 (UniProt Q9BQA1)
inactive: [1] 0.02 | [2] 0.012 | [3] 0.012 | [4] 0.006 | [5] 0.006

VAV1 (UniProt P15498)
Sequence of UniProt P15498 (P15498 whole entry, looked up): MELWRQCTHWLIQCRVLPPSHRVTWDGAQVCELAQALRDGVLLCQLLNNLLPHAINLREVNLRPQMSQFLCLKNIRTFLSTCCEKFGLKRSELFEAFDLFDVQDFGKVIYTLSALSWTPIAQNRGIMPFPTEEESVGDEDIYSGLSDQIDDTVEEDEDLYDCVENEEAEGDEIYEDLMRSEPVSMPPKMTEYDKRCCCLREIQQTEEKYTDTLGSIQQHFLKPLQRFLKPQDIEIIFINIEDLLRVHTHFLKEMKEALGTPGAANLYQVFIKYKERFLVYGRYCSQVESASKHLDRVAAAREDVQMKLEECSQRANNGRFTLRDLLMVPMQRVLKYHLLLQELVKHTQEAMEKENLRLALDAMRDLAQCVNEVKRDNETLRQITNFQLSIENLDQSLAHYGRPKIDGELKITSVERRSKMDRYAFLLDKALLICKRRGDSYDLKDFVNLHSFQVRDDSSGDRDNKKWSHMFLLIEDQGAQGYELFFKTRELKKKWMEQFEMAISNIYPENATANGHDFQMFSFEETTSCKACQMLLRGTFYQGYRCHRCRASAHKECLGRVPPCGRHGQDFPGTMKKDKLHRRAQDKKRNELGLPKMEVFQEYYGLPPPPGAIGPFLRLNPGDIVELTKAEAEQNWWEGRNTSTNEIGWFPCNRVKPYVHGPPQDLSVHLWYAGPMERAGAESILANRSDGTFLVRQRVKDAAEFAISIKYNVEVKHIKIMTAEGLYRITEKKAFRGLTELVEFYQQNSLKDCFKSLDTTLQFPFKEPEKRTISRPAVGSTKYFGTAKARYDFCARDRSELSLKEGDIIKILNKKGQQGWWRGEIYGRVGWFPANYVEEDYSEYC
inactive: [1] -0.025 | [2] 0.001 | [3] -0.011 | [4] -0.017 | [5] -0.068

USP34 (UniProt Q70CQ2)
inactive: [1] -0.002 | [2] -0.015 | [3] 0 | [4] -0.004 | [5] 0.073

XPO5 (UniProt Q9HAV4)
Sequence of UniProt Q9HAV4 (Q9HAV4 whole entry, looked up): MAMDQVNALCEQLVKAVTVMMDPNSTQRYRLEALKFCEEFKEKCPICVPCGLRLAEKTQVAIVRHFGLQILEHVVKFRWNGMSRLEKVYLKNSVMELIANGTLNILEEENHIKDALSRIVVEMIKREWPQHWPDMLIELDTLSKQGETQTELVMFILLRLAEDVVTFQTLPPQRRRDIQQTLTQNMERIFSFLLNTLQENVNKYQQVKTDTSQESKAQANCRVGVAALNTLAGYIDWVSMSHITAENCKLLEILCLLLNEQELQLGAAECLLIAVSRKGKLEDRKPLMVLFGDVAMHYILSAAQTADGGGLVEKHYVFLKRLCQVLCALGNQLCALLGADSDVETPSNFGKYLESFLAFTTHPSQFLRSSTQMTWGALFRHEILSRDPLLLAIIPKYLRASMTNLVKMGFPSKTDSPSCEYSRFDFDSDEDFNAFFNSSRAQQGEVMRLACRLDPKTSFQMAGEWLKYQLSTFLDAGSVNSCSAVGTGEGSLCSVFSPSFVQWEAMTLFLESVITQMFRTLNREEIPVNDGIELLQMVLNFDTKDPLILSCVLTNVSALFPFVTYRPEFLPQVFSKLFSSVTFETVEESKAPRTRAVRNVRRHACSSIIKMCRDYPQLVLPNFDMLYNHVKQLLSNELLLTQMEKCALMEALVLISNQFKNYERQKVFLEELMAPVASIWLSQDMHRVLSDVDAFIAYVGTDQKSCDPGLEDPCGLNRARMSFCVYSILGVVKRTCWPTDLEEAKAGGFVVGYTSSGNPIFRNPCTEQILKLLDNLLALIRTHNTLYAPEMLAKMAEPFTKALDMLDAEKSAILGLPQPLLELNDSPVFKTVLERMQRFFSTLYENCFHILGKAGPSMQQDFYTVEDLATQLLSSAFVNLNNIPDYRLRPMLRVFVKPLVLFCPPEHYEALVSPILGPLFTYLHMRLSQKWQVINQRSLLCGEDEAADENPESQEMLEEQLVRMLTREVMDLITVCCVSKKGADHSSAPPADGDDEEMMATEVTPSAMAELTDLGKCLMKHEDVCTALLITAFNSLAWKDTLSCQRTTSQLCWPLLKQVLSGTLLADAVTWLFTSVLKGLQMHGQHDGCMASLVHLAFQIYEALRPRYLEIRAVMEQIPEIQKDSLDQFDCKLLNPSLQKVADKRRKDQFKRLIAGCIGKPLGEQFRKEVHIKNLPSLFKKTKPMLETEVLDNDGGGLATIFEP
inactive: [1] -0.046 | [2] -0.021 | [3] 0.002 | [4] -0.021 | [5] 0.032

WEE1 (UniProt P30291)
inactive: [1] -0.002 | [2] -0.099 | [3] -0.047 | [4] 0.03

UNKL (UniProt E9PDK2)
inactive: [1] -0.025 | [2] 0.09 | [3] 0.249 | [4] 0.022

URGCP (UniProt Q8TCY9)
inactive: [1] 0.003 | [2] 0.036 | [3] 0.044 | [4] 0.047

ZFYVE19 isoform 3 (UniProt Q96K21)
inactive: [1] 0.062 | [2] -0.075

UNC45A (UniProt Q9H3U1)
inactive: [1] -0.036 | [2] -0.011 | [3] 0.036 | [4] 0.004 | [5] 0.039

ZNF845 (UniProt Q96IR2)
inactive: [1] -0.239 | [2] 0.048 | [3] 0.114 | [4] -0.058 | [5] 0.083

ZNHIT6 (UniProt Q9NWK9)
inactive: [1] 0.106 | [2] -0.063 | [3] 0.013 | [4] 0.089 | [5] 0.008

WDR36 (UniProt Q8NI36)
inactive: [1] 0.006 | [2] 0.001 | [3] 0.06 | [4] 0.025 | [5] 0.035

ZC3H11A (UniProt O75152)
inactive: [1] -0.015 | [2] 0 | [3] 0.081 | [4] 0.023 | [5] 0.063

VPS16 (UniProt Q9H269)
inactive: [1] -0.035 | [2] -0.009 | [3] 0.041 | [4] 0.011 | [5] 0.005

USP3 (UniProt Q9Y6I4)
inactive: [1] 0.026 | [2] 0.006 | [3] -0.056 | [4] -0.044 | [5] 0.073

VRK1 (UniProt Q99986)
inactive: [1] -0.002 | [2] 0.017 | [3] 0.023 | [4] -0.005 | [5] 0.034

VASP (UniProt P50552)
Sequence of UniProt P50552 (P50552 whole entry, looked up): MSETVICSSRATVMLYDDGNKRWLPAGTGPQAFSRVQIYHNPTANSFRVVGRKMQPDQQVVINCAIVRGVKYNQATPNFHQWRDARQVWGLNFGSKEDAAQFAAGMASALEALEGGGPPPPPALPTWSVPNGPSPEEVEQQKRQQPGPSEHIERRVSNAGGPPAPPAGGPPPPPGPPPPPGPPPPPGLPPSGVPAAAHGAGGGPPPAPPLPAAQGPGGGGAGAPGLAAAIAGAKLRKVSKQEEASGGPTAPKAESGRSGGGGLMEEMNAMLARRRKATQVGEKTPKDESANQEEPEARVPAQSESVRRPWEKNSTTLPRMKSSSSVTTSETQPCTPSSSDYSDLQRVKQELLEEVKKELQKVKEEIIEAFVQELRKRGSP
inactive: [1] -0.005 | [2] 0.006 | [3] 0.008 | [4] -0.052 | [5] 0.017

VHL (UniProt P40337)
inactive: [1] 0.165 | [2] 0.004 | [3] -0.029 | [4] -0.178 | [5] 0.08

XAB2 (UniProt Q9HCS7)
inactive: [1] -0.009 | [2] 0.05 | [3] 0 | [4] -0.018 | [5] 0.035

USP22 (UniProt Q9UPT9)
inactive: [1] 0.039 | [2] -0.025 | [3] 0.012 | [4] 0.045 | [5] 0.055

ZNF644 (UniProt Q9H582)
inactive: [1] 0 | [2] 0.003 | [3] -0.098 | [4] -0.009 | [5] 0.01

ZFPM1 (UniProt Q8IX07)
inactive: [1] 0.073 | [2] -0.033 | [3] -0.012 | [4] -0.036 | [5] 0.078

YEATS4 (UniProt O95619)
Sequence of UniProt O95619 (O95619 whole entry, looked up): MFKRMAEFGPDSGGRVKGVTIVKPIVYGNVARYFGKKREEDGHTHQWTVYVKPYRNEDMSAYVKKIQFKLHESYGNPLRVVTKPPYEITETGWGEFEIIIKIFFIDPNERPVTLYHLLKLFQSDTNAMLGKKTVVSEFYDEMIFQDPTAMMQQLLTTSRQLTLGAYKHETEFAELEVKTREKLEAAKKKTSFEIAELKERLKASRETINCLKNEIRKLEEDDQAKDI
inactive: [1] -0.014 | [2] 0.05 | [3] -0.029 | [4] 0.046 | [5] 0.25

ZC2HC1A (UniProt Q96GY0)
inactive: [1] 0.059 | [2] -0.046 | [3] -0.018 | [4] 0.106 | [5] -0.058

VPS41 (UniProt P49754)
inactive: [1] -0.046 | [2] 0.005 | [3] -0.016 | [4] 0.067 | [5] 0.13

VAMP2 (UniProt P63027)
inactive: [1] -0.045 | [2] -0.053 | [3] -0.024 | [4] 0.014 | [5] 0.081

WDR20 isoform 7 (UniProt Q8TBZ3)
inactive: [1] -0.037 | [2] -0.002 | [3] 0.035 | [4] -0.176 | [5] -0.124

VANGL1 (UniProt Q8TAA9)
inactive: [1] 0.064 | [2] 0.088 | [3] -0.055 | [4] -0.004 | [5] -0.076

WDR45 isoform 2 (UniProt Q9Y484)
inactive: [1] -0.024 | [2] 0.061 | [3] 0.073 | [4] -0.018 | [5] -0.014

ZNF593 (UniProt O00488)
inactive: [1] -0.038 | [2] 0.051 | [3] 0.008 | [4] 0.127 | [5] 0.035

YME1L1 (UniProt Q96TA2)
inactive: [1] 0.004 | [2] -0.021 | [3] 0.032 | [4] -0.008 | [5] 0.002

VPS28 (UniProt Q9UK41)
inactive: [1] -0.087 | [2] -0.04 | [3] -0.013 | [4] 0.073 | [5] 0

WDHD1 (UniProt O75717)
inactive: [1] 0.018 | [2] -0.011 | [3] -0.017 | [4] 0.011 | [5] 0.067

ZMYM4 (UniProt Q5VZL5)
Sequence of UniProt Q5VZL5 (Q5VZL5 whole entry, looked up): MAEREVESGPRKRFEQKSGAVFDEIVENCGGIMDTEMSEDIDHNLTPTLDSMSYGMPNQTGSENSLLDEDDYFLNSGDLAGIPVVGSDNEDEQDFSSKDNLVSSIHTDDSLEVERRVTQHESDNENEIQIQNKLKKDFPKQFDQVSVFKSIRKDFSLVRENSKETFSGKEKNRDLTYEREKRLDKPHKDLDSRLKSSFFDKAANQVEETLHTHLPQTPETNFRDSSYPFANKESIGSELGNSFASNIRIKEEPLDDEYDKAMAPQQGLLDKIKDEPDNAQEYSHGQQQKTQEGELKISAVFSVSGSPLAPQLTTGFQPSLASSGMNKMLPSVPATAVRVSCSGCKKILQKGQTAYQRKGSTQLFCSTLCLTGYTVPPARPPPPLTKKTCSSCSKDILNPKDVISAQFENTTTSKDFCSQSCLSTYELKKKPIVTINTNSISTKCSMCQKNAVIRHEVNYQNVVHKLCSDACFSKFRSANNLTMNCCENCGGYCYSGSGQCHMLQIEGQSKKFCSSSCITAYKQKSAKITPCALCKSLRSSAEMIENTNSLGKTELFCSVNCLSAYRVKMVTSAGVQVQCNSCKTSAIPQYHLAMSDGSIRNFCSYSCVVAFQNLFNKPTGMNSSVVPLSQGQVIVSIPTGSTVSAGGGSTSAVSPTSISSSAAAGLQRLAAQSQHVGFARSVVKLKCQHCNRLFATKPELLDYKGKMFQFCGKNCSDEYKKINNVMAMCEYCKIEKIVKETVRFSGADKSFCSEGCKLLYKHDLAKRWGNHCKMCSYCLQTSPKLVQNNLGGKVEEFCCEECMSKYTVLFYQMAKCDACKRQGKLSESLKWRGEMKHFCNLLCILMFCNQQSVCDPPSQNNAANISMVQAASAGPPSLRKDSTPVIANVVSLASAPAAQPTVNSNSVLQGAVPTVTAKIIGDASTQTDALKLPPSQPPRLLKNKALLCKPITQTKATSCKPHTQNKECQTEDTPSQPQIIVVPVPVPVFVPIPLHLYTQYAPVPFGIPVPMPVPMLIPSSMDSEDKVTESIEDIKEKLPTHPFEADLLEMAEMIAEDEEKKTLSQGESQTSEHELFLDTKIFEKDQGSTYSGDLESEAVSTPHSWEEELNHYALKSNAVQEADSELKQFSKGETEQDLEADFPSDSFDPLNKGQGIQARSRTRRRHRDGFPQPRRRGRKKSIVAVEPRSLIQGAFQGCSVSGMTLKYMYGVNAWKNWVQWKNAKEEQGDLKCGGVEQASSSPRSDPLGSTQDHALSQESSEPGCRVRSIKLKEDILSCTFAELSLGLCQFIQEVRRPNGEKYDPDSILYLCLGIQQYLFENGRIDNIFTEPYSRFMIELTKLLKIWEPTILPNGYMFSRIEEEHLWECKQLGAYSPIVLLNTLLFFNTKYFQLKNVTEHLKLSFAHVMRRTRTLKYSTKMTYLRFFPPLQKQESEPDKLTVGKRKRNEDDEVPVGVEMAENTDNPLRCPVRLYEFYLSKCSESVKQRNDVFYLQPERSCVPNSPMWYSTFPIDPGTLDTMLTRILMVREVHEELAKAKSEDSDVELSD
inactive: [1] 0.133 | [2] -0.081 | [3] -0.054 | [4] -0.023 | [5] 0.011

UNC13D (UniProt Q70J99)
inactive: [1] -0.032 | [2] 0.067 | [3] 0.044 | [4] 0.025 | [5] 0.024

VPS33A (UniProt Q96AX1)
inactive: [1] 0 | [2] 0.017 | [3] 0.014 | [4] -0.013 | [5] -0.01

WRN (UniProt Q14191)
inactive: [1] 0.006 | [2] -0.017 | [3] 0.009 | [4] 0.01 | [5] 0.006

ZMYM2 (UniProt Q9UBW7)
inactive: [1] 0.105 | [2] 0.07 | [3] 0.062 | [4] 0.015 | [5] 0.183

USP9X (UniProt Q93008)
inactive: [1] -0.033 | [2] 0.005 | [3] 0.014 | [4] 0.008 | [5] -0.001

ZNF451 (UniProt Q9Y4E5)
inactive: [1] -0.038 | [2] 0.03 | [3] -0.014 | [4] 0.018 | [5] 0.009

From the supplement of paper PMC10849652
